Assay outcomes (PubChem)
Shown are actives, neighbours in structure and some others; about 1.2% of the full set was active somewhere.
GSH bead fluor: compound fluorescence on glutathione beads, profiling panel, artefact control, biophysical, 488/530 nm, flow cytometry | 190,000 compounds, 0.25% hits | fluorescence (KMESF) at 10 µM | GSH beads flow cytometry, compound fluorescence 488/530 nm; active compounds read high; in the data active = fluorescence above about 89;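 note: glutathione beads carrying GST-tagged Bcl family fusion proteins plus one bare bead set; values are compound well signal with DMSO vehicle wells as background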
RGS4-Gao reg: modulators of RGS4 binding to Galphao, primary screen, biochemical, multiplexed bead flow cytometry; actives lie on both sides; Guanine nucleotide-binding protein G(o) subunit alpha (Homo sapiens), P09471; binding response (% of control), % at 10 µM; 220,000 compounds, 0.33% hits; in the data active = binding response below about 49% or above about 150%; inactive = in between;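 note: fluorescent Galphao activated with aluminum fluoride binding bead-coupled RGS4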
Target sequence (P09471 whole entry, looked up): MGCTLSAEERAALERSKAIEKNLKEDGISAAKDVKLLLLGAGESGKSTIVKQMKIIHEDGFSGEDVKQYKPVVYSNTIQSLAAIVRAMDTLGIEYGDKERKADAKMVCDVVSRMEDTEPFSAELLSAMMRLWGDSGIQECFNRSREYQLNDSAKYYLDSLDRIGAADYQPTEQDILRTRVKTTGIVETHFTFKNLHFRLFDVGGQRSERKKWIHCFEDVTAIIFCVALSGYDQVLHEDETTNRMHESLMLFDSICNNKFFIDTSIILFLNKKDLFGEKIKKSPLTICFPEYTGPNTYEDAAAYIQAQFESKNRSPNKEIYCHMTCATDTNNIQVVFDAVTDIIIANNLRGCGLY
RGS7-Gao: RGS7-Galphao binding modulators, primary screen, biochemical, multiplexed bead flow cytometry; actives lie on both sides; binding response (% of control), % at 10 µM; 220,000 compounds, 0.35% hits; AID 1439, 2008; in the data active = binding response below about 49% or above about 150%; inconclusive = no clear call, values can overlap the other calls; inactive = in between;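 note: fluorescent Galphao held in activated GDP-AlF4 state binding bead-coupled RGS7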
RGS16-Gao: modulators of RGS16 binding to Galphao, primary screen, biochemical, human proteins, multiplexed bead flow cytometry; Regulator of G-protein signaling 16 (Homo sapiens) + Guanine nucleotide-binding protein …; bead-based flow cytometry RGS16-Galphao binding, fluorescence; actives lie on both sides; binding response (% of control), % at 10 µM; 220,000 compounds, 0.38% hits;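 note: Galphao activated by GDP with aluminum fluoride before binding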
Target sequence (O15492 whole entry, looked up): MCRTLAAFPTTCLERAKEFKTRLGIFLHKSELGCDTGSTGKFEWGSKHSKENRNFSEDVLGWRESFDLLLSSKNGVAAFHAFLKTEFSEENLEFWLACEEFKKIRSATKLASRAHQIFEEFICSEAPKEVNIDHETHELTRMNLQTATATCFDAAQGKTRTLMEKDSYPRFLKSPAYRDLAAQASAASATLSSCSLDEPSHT
Target sequence (P09471 whole entry, looked up): as the sequence (P09471 whole entry, looked up) above
RGS8-Gao reg: RGS8-Galphao binding modulators, primary screen, biochemical, multiplexed bead flow cytometry | Guanine nucleotide-binding protein G(o) subunit alpha (Homo sapiens), P09471 | actives lie on both sides | response (percent of control binding), % at 10 µM | 220,000 compounds, 0.34% hits | AID 1423, 2008; in the data active = response below about 60% or above about 140%; inactive = in between;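 note: Galphao activated as the GDP aluminium fluoride complex binding bead-coupled RGS8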
Avidin fluor: green autofluorescence of compounds with avidin beads – biophysical, 488/530 nm, flow cytometry, artefact control, profiling panel | compound fluorescence 488/530 nm; active compounds read high | fluorescence (KMESF) at 10 µM | 220,000 compounds, 0.38% hits; in the data active = fluorescence above about 47
RGS-Gao: modulators of RGS–Galpha-o binding, primary screen, biochemical, multiplexed beads, flow cytometry, RGS4/7/8/16/19. shares compounds with RGS16-Gao. multiplexed bead flow cytometry. RGS4–Galpha-o binding response, % at 10 µM. 1,600 compounds, 99% hits;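 note: fluorescently labeled Galpha-o bound to GDP with aluminium fluoride binding biotinylated RGS beads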
Avidin counter: disruption of biotin probe capture by avidin, counter-screen for RGS protein interaction modulators, biochemical, flow cytometry, bead-based. shares compounds with RGS16-Gao. streptavidin beads, fluorescein-biotin binding. inhibition, % at 10 µM. 1,700 tested, under 10 active. AID 1783, 2009;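 active = inhibition above 50%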;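 note: median green fluorescence of gated singlet beads compared with DMSO control wells; 0% = DMSO wells and 100% = complete loss of bead fluorescence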
RGS8-Gao confirm: RGS8-Galphao binding modulators, confirmation, biochemical, multiplexed bead flow cytometry, single concentration; shares compounds with RGS16-Gao; bead-based flow cytometry RGS8-Galphao binding, fluorescence; actives lie on both sides; binding response (% of control), % at 10 µM; 1,700 compounds, 3% hits; in the data active = binding response below about 72% or above about 130%; inactive = in between;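 note: Galphao activated as GDP AlF4 complex before binding bead RGS8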
RGS7-Gao confirm: RGS7-Galphao binding modulators, confirmation, biochemical, multiplexed bead flow cytometry, single concentration. shares compounds with RGS16-Gao. bead-based flow cytometry RGS7-Galphao binding; actives lie on both sides. response (percent of control binding), % at 10 µM. 1,700 compounds, 7.8% hits. AID 1837, 2009; in the data active = response below about 75% or above about 130%; inactive = in between;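 note: fluorescent Galphao activated with GDP and aluminum fluoride binding bead-coupled RGS7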
RGS16-Gao single: modulators of RGS16-Galphao protein binding, confirmation, biochemical, single concentration, multiplexed bead flow cytometry; shares compounds with RGS16-Gao; bead-based flow cytometry; actives lie on both sides; response (% of control binding), % at 10 µM; 1,700 compounds, 4% hits; AID 1838, 2009; in the data active = response below about 74% or above about 130%; inactive = in between;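 note: Galphao activated as the GDP aluminium fluoride complex binding bead-coupled RGS16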
RGS4-Gao confirm: modulators of RGS4-Galphao protein binding, confirmation, biochemical, single concentration, multiplexed bead flow cytometry. binding response (% of control), % at 10 µM. shares compounds with RGS16-Gao. actives lie on both sides. 1,700 compounds, 4% hits; in the data active = binding response below about 74% or above about 130%; inactive = in between
RGS19-Gao conf: regulators of RGS19-Galphao binding, confirmation, biochemical, single point, multiplexed bead flow cytometry; shares compounds with RGS16-Gao; bead-based flow cytometry RGS19-Galphao binding; actives lie on both sides; response (percent of control binding), % at 10 µM; 1,700 compounds, 5% hits; AID 1841, 2009; in the data active = response below about 50% or above about 160%; inactive = in between;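 note: 100% = no compound control and 0% = blank background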
Numbers without * were called inactive; ? = inconclusive; . = not tested or not shown; [ ] = remark or other dose. Unless noted, the rule behind the calls is not given here.

SMILES	GSH bead fluor	RGS4-Gao reg	RGS7-Gao	RGS16-Gao	RGS8-Gao reg	Avidin fluor	RGS-Gao	Avidin counter	RGS8-Gao confirm	RGS7-Gao confirm	RGS16-Gao single	RGS4-Gao confirm	RGS19-Gao conf
OC(CNCCC(c1ccccc1)c1ccccc1)COc1ccccc1 (stereo not drawn)	10	107	?	104	103	8	.	.	.	.	.	.	.
CCOC(=O)c1[nH]c2cc(OC)c(OC)cc2c1NC(=O)CCN1CCSCC1	.	17*	?	9.8*	21*	0	.	-2	95	90	95	95	85
CCOC(=O)/C=C(\C)Sc1cc(O)c2ccccc2c1O	.	81	?	11*	50*	0	81*	.	.	.	.	.	.
CCOC(=O)/C(C#N)=C/Nc1cc(C(=O)OCC)cc2c(OC)c(OC)ccc12	.	-4.8*	?	-5.8*	17*	-1	.	-1	100	95	96	95	95
CCN(CC)S(=O)(=O)c1ccc(NC(=O)C(OC)c2ccccc2)cc1 (stereo not drawn)	37	.	.	.	.	.	.	-1	100	93	99	99	97
CSC(=S)N(C)C1CCS(=O)(=O)C1 (stereo not drawn)	13	87	86	25*	67	3	87*	0	107	105	94	102	54
CCOC(=O)c1cc2c(ccn2C)n1CC(=O)N(CC)CC	13	100	99	103	99	12	.	.	.	.	.	.	.
CS(=O)(=O)NCCOc1ccc(S(=O)(=O)NCCOc2ccccc2)cc1	11	102	?	98	101	10	.	.	.	.	.	.	.
Cc1cc(C)nc(Sc2ncnc(N)c2[N+](=O)[O-])n1	17	99	?	100	99	8	.	.	.	.	.	.	.
CCOc1ccc2cc(C3CC(c4ccco4)=NN3S(C)(=O)=O)c(Cl)nc2c1 (stereo not drawn)	.	98	?	99	98	6	.	.	.	.	.	.	.
O=[N+]([O-])c1ccc(NCCCNS(=O)(=O)c2ccccc2)cc1	20	96	92	99	98	5	.	.	.	.	.	.	.
Cc1cccc(-c2nnc3sc(-c4ccccc4)nn23)c1	41	.	.	.	.	.	.	2	95	90	93	95	87
CCNc1ccc2noc3c2c1C(=O)c1ccccc1-3	14	47*	46*	43	55*	7	.	0	69*	63*	66*	69*	116
O=C(N/N=C\c1ccc(Cl)s1)c1ccc(Cn2cccn2)o1	7	96	98	99	100	2	.	.	.	.	.	.	.
O=C(Cc1c[nH]c2ccccc12)Nc1ccccc1N1CCOCC1	24	99	96	104	101	9	.	.	.	.	.	.	.
CN(C)C(CNC(=O)c1cc(S(=O)(=O)N(C)c2ccccc2)ccc1Cl)c1cccs1 (stereo not drawn)	12	96	95	96	98	9	.	.	.	.	.	.	.
CCN(CC)c1ccc(/C=N/NC(=O)CCC(=O)NCc2ccccc2)c(O)c1	17	102	104	107	101	17	.	.	.	.	.	.	.
NC(N)=NC(N)=Nc1ccc(SC(F)(F)F)cc1	11	101	97	16*	72	2	101*	0	101	100	102	100	100
CCOc1cc(-c2nnc(-c3ccco3)o2)cc(OCC)c1OCC	35	119	156*[activator]	96	102	194*	119*	0	101	106	97	99	87
Cc1ccc(-c2nn[nH]n2)cc1	19	.	.	.	.	.	.	3	92	91	93	95	71
NC(=O)c1ccc(NC(=O)CN2CCN(c3ccc(Cl)cc3)CC2)cc1	13	38*	34*	29	36*	11	.	0	103	102	103	104	109
O=C(Nc1ccc(Cl)c(-c2nc3ccccc3[nH]2)c1)c1ccc2c(c1)OCO2	9	107	103	215*[activator]	136	6	107*	0	106	106	108	104	100
Cc1cc(C)n(-c2ncnc3sc4c(c23)CCCC4)n1	15	97	95	100	100	9	.	.	.	.	.	.	.
CC(c1ccccc1C(O)(c1ccccc1)c1ccccc1)N(C)C (stereo not drawn)	9	17*	7.0*	-43	14*	-3	.	1	104	107	108	107	91
O=C(NC1(N2CCOCC2)CC1)c1ccc(Cl)cc1	.	103	?	99	104	4	.	.	.	.	.	.	.
O=C(NCCO)Nc1ccc2nc(-c3ccco3)c(-c3ccco3)nc2c1	9	66	40*	17*	48*	-1	66*	.	.	.	.	.	.
CC(NC(=O)c1cn(C(C)c2ccccc2F)nn1)c1ccncc1 (stereo not drawn)	18	99	96	95	101	9	.	.	.	.	.	.	.
Cc1cccc(Nc2cnn(C34CC5CC(CC(CC(=O)O)(C5)C3)C4)c(=O)c2Cl)c1	30	102	101	103	105	6	.	.	.	.	.	.	.
